Data on 6 compounds can be found in PubChem BioAssay (NCATS).

A short description of assay [1]: Viability counterscreen for antagonist of constitutive androstane receptor (CAR) against the NCATS DSHEA and TCM libraries (AID 1794837).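 Also: compound exposure lasted 24 h before viability reading.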 The method in brief:
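Viability was measured by CellTiter-Fluor fluorescence (405/540 nm, 1 hr) in HepG2-CYP2B6-hCAR cells. Cells were co-treated 24 hr with 48 uM CITCO (final), antagonist mode, and test substances.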

The nature of assay [2]: Viability counterscreen for agonist of constitutive androstane receptor (CAR) against the NCATS DSHEA and TCM libraries (AID 1794838).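 Also: cells exposed to compound for 24 h.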 The method in brief: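 Cell viability, from CellTiter-Fluor fluorescence (405/540 nm), was scored after a 24 h, 37C exposure of HepG2 cells carrying CYP2B6 reporter and hCAR to test substances in presence of 0.75 uM PK11195.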
The target in assay [3] is Nuclear receptor subfamily 1 group I member 3 (Homo sapiens) (UniProt Q14994). Put plainly: Primary qHTS for agonist of constitutive androstane receptor (CAR) against the NCATS DSHEA and TCM libraries (AID 1794839).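 Also: HepG2 cells expressing human CAR with a CYP2B6 reporter plus PK11195 antagonist; luciferase reporter luminescence read with ONE-Glo.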 The method in brief: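 Agonist mode in presence of hCAR antagonist PK11195 (0.75 µM final): test substances, 24 h, 37 °C, on HepG2-CYP2B6-hCAR cells. Same-well readouts: fluorescence viability, then ONE-Glo luminescence; CITCO as reference agonist.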

Assay [4] can be described thus: NCATS anti-infectives library activity on HEK293 viability as a counter-qHTS vs the C. elegans viability qHTS (AID 1745854). The method in brief:
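Cytotoxicity counter-screen to a worm viability qHTS: CellTiter-Glo luminescence read 10 min after reagent addition. Compounds (final up to 41.7 uM, a 1:5 dilution series) incubated 24 hr at 37C with 1,500 HEK293 cells per well; digitonin control.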

Molecules are shown by their SMILES. Results filed as inconclusive are left out. Entries that show only a call come without a potency. Unmarked numbers belong to inactive results. Calls of active or inactive are those of the source. Calls follow the shape of the dose curve; as a rule, active = well fitted curve in the direction sought with a large enough effect; inconclusive = small, poorly fitted or top-dose-only effect, or another doubt; inactive = no such curve, though single readings can be large; an effect the other way counts as inactive or inconclusive.

Sequence of Nuclear receptor subfamily 1 group I member 3 (Homo sapiens) (Q14994 whole entry, looked up): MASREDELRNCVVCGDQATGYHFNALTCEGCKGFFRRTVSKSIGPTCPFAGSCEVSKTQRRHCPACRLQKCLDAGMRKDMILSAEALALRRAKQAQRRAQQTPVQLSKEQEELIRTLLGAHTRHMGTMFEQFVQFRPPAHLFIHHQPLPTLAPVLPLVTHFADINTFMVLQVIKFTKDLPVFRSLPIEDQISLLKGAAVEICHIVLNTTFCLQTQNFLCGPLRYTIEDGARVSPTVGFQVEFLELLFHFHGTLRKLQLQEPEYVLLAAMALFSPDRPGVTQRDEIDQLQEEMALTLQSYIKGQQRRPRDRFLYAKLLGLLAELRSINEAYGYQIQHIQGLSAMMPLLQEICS

Regarding `CC(C)=CCC/C(C)=C/CC/C(C)=C/CC/C(C)=C/CC1=C(C)C(=O)c2ccccc2C1=O`, the compound was called inactive in assay [1] and in assay [2]. In addition, the Potency entry in assay [3] was “inactive”.
As to `CC/C=C\C/C=C\C/C=C\C/C=C\C/C=C\C/C=C\CCC(=O)O`, the call in assay [1] and in assay [2] was inactive. In addition, in assay [3], the Potency entry is “inactive”.
On to `CC(=O)N[C@@H]([C@@H](O)[C@H](O)[C@H](O)CO)[C@@H](O)CC(=O)C(=O)O`, for which the result in assay [4] was inactive.
Still for that read-out and setting: next, `Nc1nc(=O)n([C@@H]2CS[C@H](CO)O2)cc1F`: “inactive”.
With `CCCCC/C=C\C/C=C\C/C=C\CCCCC(=O)O`, in assay [1], the viability change, negative = cytotoxic is -4.69% [at 5 µM]. Also, in assay [2], the activity change, negative = cytotoxicity is -8.92% [at 5 µM]. Further, the activation in assay [3] is -21.9% [at 5 µM].
For `CC(C)=CCC/C(C)=C/C=C/C(C)=C/C=C/C(C)=C/C=C/C=C(C)/C=C/C=C(C)/C=C/C=C(\C)CCC=C(C)C`, the compound was called inactive in assay [4], in assay [1] and in assay [2]. Moreover, the Potency result in assay [3] is “inactive”.
